Among all 310,000 compounds or so, about 14,000 (4.5%) showed an effect of 50% or more. Effects have a minus sign here. Only a selection was taken, and strong results are over-represented in it overall.
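Further: peak tail current of the secondary pulse compared with the same well before compound.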

In the assay the target is human ether-à-go-go-related gene (hERG) potassium channel (human, UniProt Q12809). The assay is described as follows: primary screen, population patch clamp on CHO cells stably expressing hERG; higher = less effect of the substance.
human ether-à-go-go-related gene (hERG) potassium channel, sequence (Q12809 whole entry, looked up): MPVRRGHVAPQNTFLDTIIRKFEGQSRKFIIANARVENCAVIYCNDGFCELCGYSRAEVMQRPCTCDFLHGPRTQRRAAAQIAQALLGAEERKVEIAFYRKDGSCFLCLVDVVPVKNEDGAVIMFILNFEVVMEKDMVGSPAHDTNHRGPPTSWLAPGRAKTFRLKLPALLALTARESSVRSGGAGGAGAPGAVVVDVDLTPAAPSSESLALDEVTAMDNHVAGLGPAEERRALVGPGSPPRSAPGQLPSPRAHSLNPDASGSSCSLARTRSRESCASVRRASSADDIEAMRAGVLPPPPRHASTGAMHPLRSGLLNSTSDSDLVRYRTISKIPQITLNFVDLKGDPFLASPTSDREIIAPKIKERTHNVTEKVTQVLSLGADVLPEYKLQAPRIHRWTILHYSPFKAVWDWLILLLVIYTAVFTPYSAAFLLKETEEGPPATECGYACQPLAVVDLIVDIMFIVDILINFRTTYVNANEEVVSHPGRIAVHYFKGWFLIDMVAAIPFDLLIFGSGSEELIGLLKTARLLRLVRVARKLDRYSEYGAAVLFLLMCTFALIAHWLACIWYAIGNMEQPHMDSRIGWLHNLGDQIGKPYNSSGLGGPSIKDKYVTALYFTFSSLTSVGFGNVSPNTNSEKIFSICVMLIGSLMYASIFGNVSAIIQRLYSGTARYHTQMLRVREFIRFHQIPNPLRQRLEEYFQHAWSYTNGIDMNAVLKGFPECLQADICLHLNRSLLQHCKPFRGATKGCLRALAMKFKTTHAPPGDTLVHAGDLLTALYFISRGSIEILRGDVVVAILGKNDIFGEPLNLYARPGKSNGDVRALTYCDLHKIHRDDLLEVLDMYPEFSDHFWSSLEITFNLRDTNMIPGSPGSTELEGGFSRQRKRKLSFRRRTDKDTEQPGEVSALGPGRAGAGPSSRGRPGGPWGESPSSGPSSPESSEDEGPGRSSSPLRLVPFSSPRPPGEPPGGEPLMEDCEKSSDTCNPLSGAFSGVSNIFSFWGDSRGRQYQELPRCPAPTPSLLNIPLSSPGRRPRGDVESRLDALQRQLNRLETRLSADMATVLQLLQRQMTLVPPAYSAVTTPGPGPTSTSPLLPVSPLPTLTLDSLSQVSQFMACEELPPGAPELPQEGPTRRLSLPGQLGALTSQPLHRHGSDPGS
Take `COc1ccccc1CNS(=O)(=O)c1c(C)nc2scc(C)n2c1=O`: the “hERG current change (%, negative = inhibition) at 10uM” value is on record as -8.78%. For the compound `O=C(Cn1c(NCCO)nc2ccccc21)N1CCN(Cc2ccccc2)CC1`, the “hERG current change (%, negative = inhibition) at 10uM” value was -9.47%.

Regarding `Cc1cc2ncn(CC(C)C)c2cc1C`, the “hERG current change (%, negative = inhibition) at 10uM” value turned out to be -3.79%. Regarding `COc1cc(C)cc2oc(=O)c(CC(=O)N3CCN(C(=O)C4COc5ccccc5O4)CC3)c(C)c12` (stereo not drawn), the “hERG current change (%, negative = inhibition) at 10uM” value is recorded as -53.9%. With `Cc1ccc2[nH]c(=O)c(CN(CCCN(C)C)C(=O)Nc3ccc(Cl)cc3)cc2c1` the figure was -66.1%.

With `O=C(Nc1cccc(Cl)c1)Nc1ccccc1NS(=O)(=O)c1cccs1`, the “hERG current change (%, negative = inhibition) at 10uM” value is 24%. Turning to `CC1CC(C)CN(c2ncnc3c2cnn3-c2ccc(Cl)cc2)C1` (stereo not drawn), the “hERG current change (%, negative = inhibition) at 10uM” value is 3.17%. As for `CCOC(=O)C1CCN(S(=O)(=O)c2ccc3[nH]c(=O)oc3c2)CC1`, the “hERG current change (%, negative = inhibition) at 10uM” value is recorded as -30.9%. With `COc1ccc(CN2C(=O)COc3ccccc32)cc1` the figure was 12%; with `O=C(CN1CCC(C(=O)c2ccc(F)cc2)CC1)NCc1ccccc1F`, -39.6%. Turning to `CCN1CCN(CC(O)COc2ccc3c(c2)CCC3)CC1.Cl` (stereo not drawn), the “hERG current change (%, negative = inhibition) at 10uM” value came to 5.59%. On to `O=C(c1ccc(Cl)cc1)c1cc([N+](=O)[O-])ccc1N1CCOCC1`, for which the “hERG current change (%, negative = inhibition) at 10uM” value is listed as -32.4%. For `O=C(CN1CCN(Cc2ccccc2)CC1)Nc1ccc([N+](=O)[O-])cc1C(=O)Nc1ccccc1F`, the “hERG current change (%, negative = inhibition) at 10uM” value was -77.5%. With `CC(=O)Nc1ccc(NC(=O)C(C)Oc2ccccc2C(=O)NCc2ccccc2)cc1` (stereo not drawn), the “hERG current change (%, negative = inhibition) at 10uM” value stood at -46.9%.

In the case of `COCCNC(=O)CSc1nc2ccccc2c(=O)n1CC1CCCO1` (stereo not drawn), the “hERG current change (%, negative = inhibition) at 10uM” value is given as -11.9%. As for `O=C(Nc1ccc(N2CCCCC2)c(Cl)c1)c1ccc2c(c1)OCCO2`, the “hERG current change (%, negative = inhibition) at 10uM” value is recorded as -1.06%. For `COc1ccccc1N(Cc1ccccc1)S(=O)(=O)c1cccc(C(=O)Nc2ccccn2)c1`, the “hERG current change (%, negative = inhibition) at 10uM” value was 10.5%. Take `CCC(=O)Nc1ccc2c(c1)nc(CCN1CCN(c3ccccn3)CC1)n2C`: the “hERG current change (%, negative = inhibition) at 10uM” value is on record as -18.3%. As for `Cc1ccc(-c2nnc(SCC(=O)N(C)C)nc2-c2ccc(C)cc2)cc1`, the “hERG current change (%, negative = inhibition) at 10uM” value was -67.9%. `CC(=O)c1c(C)[nH]c(C(=O)COc2ccc3c(C)cc(=O)oc3c2)c1C`: the “hERG current change (%, negative = inhibition) at 10uM” value is recorded as 7.54%. For the compound `CC(=O)OCC(=O)NCCCOc1cccc(CN2CCCCC2)c1.Cl`, the “hERG current change (%, negative = inhibition) at 10uM” value is listed as -2.29%.

With `CCCC(=O)Nc1ccc2c(c1)nc(CCN1CCCCC1)n2C`, the “hERG current change (%, negative = inhibition) at 10uM” value is -4.96%. In the case of `CCCc1nc(SCC(=O)NNC(=O)C2CCCCC2)c2ccccc2n1`, the “hERG current change (%, negative = inhibition) at 10uM” value was found to be -2.77%.

Regarding `COc1cc(NS(=O)(=O)c2ccc(NC(=S)NC(=O)c3ccc(F)cc3)cc2)nc(OC)n1`, the “hERG current change (%, negative = inhibition) at 10uM” value is reported as 3.73%. For the compound `Cc1c(CN(C)C(=O)/C=C/c2ccc([N+](=O)[O-])cc2)cnn1C`, the “hERG current change (%, negative = inhibition) at 10uM” value is given as -69.6%.

On to `CCn1nc(NS(=O)(=O)c2ccccc2)c2cc3cccc(C)c3nc21`, for which the “hERG current change (%, negative = inhibition) at 10uM” value stood at 6.7%. As for `O=C(CSc1nc2ccccc2c(=O)n1-c1ccccc1)NCc1ccco1`, the “hERG current change (%, negative = inhibition) at 10uM” value is given as -15.1%. With `O=C(NCC(=O)N1CCN(C(=O)c2ccco2)CC1)c1ccc(Cl)cc1`, the “hERG current change (%, negative = inhibition) at 10uM” value was -34.1%. On to `COCc1ccc(C(=O)N(C)CC2CCCN(CCc3ccc(Cl)cc3)C2)o1` (stereo not drawn), for which the “hERG current change (%, negative = inhibition) at 10uM” value was -78.9%. Take `NC(=O)c1ccc(-c2nnn(CC(=O)Nc3cccc(S(=O)(=O)N4CCCC4)c3)n2)cc1`: the “hERG current change (%, negative = inhibition) at 10uM” value stood at 4.54%. For the compound `Cc1ccc(C2(CCNS(=O)(=O)c3ccc(C)cc3)CCOC(C(C)C)C2)cc1` (stereo not drawn), the “hERG current change (%, negative = inhibition) at 10uM” value was -53.5%. In the case of `Cc1ccc(S(=O)(=O)N2CCN(C3CCN(Cc4ccccc4)CC3)CC2)cc1.O=C(O)C(=O)O`, the “hERG current change (%, negative = inhibition) at 10uM” value is -76.6%. Consider `COc1ccccc1NC(=O)c1ccc2c(c1)C(=O)N(c1ccccc1OC)C2=O`, for which the “hERG current change (%, negative = inhibition) at 10uM” value is 5.55%.

On to `O=c1c2cc(Cl)ccc2nc(-c2ccccc2Cl)n1O`, for which the “hERG current change (%, negative = inhibition) at 10uM” value is 16.4%. With `CCC(=O)N=c1sc2ccccc2n1-c1ccccc1` the figure was 17.8%; with `O=C(O)C(=O)O.O=[N+]([O-])c1cccc(OCCCN2CCC(Cc3ccccc3)CC2)c1`, -78.1%. In the case of `N/C(=N\OC(=O)CSc1ccccc1)c1ccccn1`, the “hERG current change (%, negative = inhibition) at 10uM” value is 6.31%.

On to `Cc1nnc(N/N=C/c2ccc(-c3ccccc3F)o2)n1N.Cl`, for which the “hERG current change (%, negative = inhibition) at 10uM” value is listed as -40.3%. Take `CN1C(=O)C(C)(C)c2cc(S(=O)(=O)N3CCCC(C(=O)NCc4ccc(Cl)cc4)C3)ccc21` (stereo not drawn): the “hERG current change (%, negative = inhibition) at 10uM” value is listed as -8.2%. With `COc1cc(Cc2ccc(N)c(OC)c2)ccc1N` the figure was 11.1%. `CC(Sc1nnc(CN2CCCC2)n1Cc1ccccc1)C(=O)Nc1ccc(F)cc1` (stereo not drawn): the “hERG current change (%, negative = inhibition) at 10uM” value was -61.4%. On to `CN(C(=O)c1cc2c(s1)-c1ccccc1S(=O)(=O)C2)c1ccccc1`, for which the “hERG current change (%, negative = inhibition) at 10uM” value is on record as -0.0159%. Regarding `CCc1nc2ccccc2n1CC(=O)N1CCN(Cc2ccccc2)CC1`, the “hERG current change (%, negative = inhibition) at 10uM” value is -61.5%. For the compound `Cc1ncoc1C(=O)N1CCCC(C(=O)c2ccc3c4c(cccc24)CC3)C1` (stereo not drawn), the “hERG current change (%, negative = inhibition) at 10uM” value is reported as -15.5%. As to `Cc1nc2ccccn2c1C(=O)NCc1cccnc1`, the “hERG current change (%, negative = inhibition) at 10uM” value is given as -3.36%. Take `COc1ccccc1CN1CCC(CNS(=O)(=O)c2cc(-c3cc(C)no3)ccc2OC)CC1`: the “hERG current change (%, negative = inhibition) at 10uM” value is -58.2%. Consider `Cc1[nH+]csc1CCOC(=O)c1ccc([N+](=O)[O-])cc1.[Cl-]`, for which the “hERG current change (%, negative = inhibition) at 10uM” value is listed as -35.4%. `c1ccc(-c2cnc(CSc3ncnc4sccc34)o2)cc1`: the “hERG current change (%, negative = inhibition) at 10uM” value worked out at 7.1%.

These data come from article PMC4336329 (PLoS ONE, 2015).
